Experimental data published in ChEMBL document CHEMBL4513216, “Probing the Open Global Health Chemical Diversity Library for Multistage-Active Starting Points for Next-Generation Antimalarials” (ACS Infect Dis, 2020).
Screen size: about 69,000 compounds; about 8,600 (12%) showed an effect of 50% or more. Shown is part of a subset that was picked to be rich in strong results.

The compounds below were run on Plasmodium berghei (assay: Screen against P. berghei liver stage (PbLuc), transformed with Luciferase, at 10uM). Conditions: tested at 10 uM.
Type: functional, HepG2

| SMILES | INHIBITION [%] |
| --- | --- |
| O=C(c1cccc(F)c1)N1CCC2(CC1)CC(N1CCOCC1)C2 | 1.34 |
| Cc1ccn(-c2ccccc2NCc2cscn2)n1 | 52.4 |
| Cc1nnn2c1COCC(CNC(=O)c1ccc[nH]1)C2 (configuration not stated) | 26.5 |
| Cc1cc(C)cc(N2CCN(Cc3cccnc3)CC2=O)c1 | 41.5 |
| Cc1ccc(N2CCc3ncnc(C4CC4)c3CC2)nn1 | 58.4 |
| CCC1CCCCN1C(=O)Cn1cnc(C#N)n1 (configuration not stated) | 47.9 |
| COc1cc(N2CC[C@@H](O)[C@@H]2Cc2cccnc2)ncn1 | 85.8 |
| CCC(C(=O)N(C)CCC1=CCN(C)CC1)c1ccccc1 (configuration not stated) | 24 |
| CC(C)Oc1ccc(CN2CCCC(N3CCOCC3)C2)cc1CO (configuration not stated) | 82.9 |
| O=C(CCc1ccsc1)N1CCC(Nc2cccnn2)CC1 | 25.1 |
| Cc1nc(CNC(=O)NC(C)c2ccc3c(c2)OCCCO3)cs1 (configuration not stated) | 1.04 |
| CN(CCc1ccccc1)Cc1c(C2CC2)[nH]c2ncccc12 | 14.185 |
| CC(C)[C@@H]1CN(C2CCN(Cc3ccccc3)CC2)C[C@H]1NS(C)(=O)=O | 64.9 |
| Cc1cc(C(=O)N2CCc3nc4sc(C)cc4c(=O)n3CC2)on1 | 53.2 |
| CCN(C1CCN(c2cccc(F)c2C(C)=O)CC1)S(C)(=O)=O | 20.4 |
| Cc1n[nH]c(SCC(=O)N[C@@H](C)C(N)=O)n1 | 4.41 |
| CCc1nnc(CN(C)C2CCCN(Cc3noc(C4CC4)n3)C2)o1 (configuration not stated) | 27.8 |
| CC(C)CC(=O)N1CCCC1c1ccsc1 (configuration not stated) | -8.66 |
| O=C(CCCn1cncn1)N1CCC2(CC1)[C@H](O)C[C@@H]2OCCO | 54.4 |
| CN(C)CCCNC(=O)c1cnc(Cc2ccc(F)cc2)s1 | 73.1 |
| COCCC1(CO)CCCN(C(=O)c2cccnc2O)C1 (configuration not stated) | 56.3 |
| CC(C)(O)CN1CCC(=O)N(Cc2ccco2)Cc2cc(F)ccc21 | -17.1 |
| OC(CN1CCC(c2ccn[nH]2)CC1)c1cc(F)ccc1F (configuration not stated) | -4.94 |
| Cc1ccccc1CSc1ncccc1C(=O)N(C)C | -13.2 |

| SMILES | INHIBITION [%] |
| --- | --- |
| O=C(Nc1nccs1)NC1CCN(Cc2ccccn2)CC1 | 17.4 |
| Cc1ccc(OCCN2CCC(c3nc(C)n4c(C)csc34)CC2)cc1 | 29.1 |
| CCOC(=O)N1[C@@H](c2ccco2)[C@@H](C(=O)NC)C[C@]12CCCCNC2=O | 42.7 |
| Cc1nc(NCc2ccc(F)cc2)cc(C2CCCN2)n1 (configuration not stated) | 41.5 |
| Cc1cc(S(=O)(=O)N(CCO)C2CC2)ccc1F | 26.1 |
| COc1c(CNCCNC(=O)c2ccccc2)c(C)nn1C | 15.3 |
| Cc1nn(CN(CC(C)C)C2CC2)c(=O)c2noc(C)c12 | -199 |
| CCC(CNC1CCN(C(C)=O)CC1)Oc1cccc(C)c1 (configuration not stated) | 61.5 |
| Cc1ccc2c(c1)C(=O)NCC1(CCN(Cc3ccccc3)CC1)O2 | -6.92 |
| CCC(C)(C)C(=O)Nc1ccc2ccn(CC(=O)NC)c2c1 | -3.47 |
| O=C(C1CCCC1)N1CC2(CCN(C3COC3)C2)OCc2ccccc21 (configuration not stated) | 53.2 |
| O=C(CCc1nc(C2CC2)no1)c1ccccc1 | -12.2 |
| CCc1noc(C(C)N(C)CC(=O)Nc2ccccc2Cl)n1 (configuration not stated) | 21.7 |
| Cc1cccc(CN2CCC(N(C)Cc3nnc(C4CC4)n3C)C2)c1 (configuration not stated) | 38.5 |
| CC(C)c1nccn1CCC(=O)N1CCCCC1c1ccn[nH]1 (configuration not stated) | 30.95 |
| O=C(c1ccc[nH]1)N1CCc2ccc(S(=O)(=O)N3CCOCC3)cc2C1 | 6.99 |
| Cn1nc(-c2ccccc2)c(Br)c1C(=O)O | 36.9 |
| COCCCC1(CO)CCCN(CCOC)C1 (configuration not stated) | -6.88 |
| COCCNc1ccc(CC2CCCN(C3CCOCC3)C2)nn1 (configuration not stated) | 7.71 |
| O=C(NCc1cccs1)[C@H]1CO[C@H]2CCN(C3CCCC3)C[C@H]2C1 | 17.7 |
| CC(C(=O)N1CCCN(Cc2cnn(C(C)C)c2)CC1)n1ccnc1 (configuration not stated) | 48.1 |
| O=C(NCc1ccco1)c1cccc(CN2CCCC2CO)c1 (configuration not stated) | 5.58 |
| CCN1C[C@H]2CCN(C(=O)NC)CC[C@H]2S1(=O)=O | -0.813 |
| CCS(=O)(=O)NCCNC(C)(C)c1nc(C)cs1 | -7.72 |

| SMILES | INHIBITION [%] |
| --- | --- |
| O=C(C1CCCN(Cc2ccccc2)C1)N1CCc2sccc2C1 (configuration not stated) | 48.8 |
| CCC1=N[C@@]2(CC[C@@H]3CN(C(=O)NCc4cccc(F)c4)C[C@@H]32)C(=O)N1 | 39.2 |
| CN1CCCC(CCC(=O)NCCCn2ncc3ccccc32)C1 (configuration not stated) | 17 |
| O=C(c1ccoc1)N1CCCn2cnc(COCC3CC3)c2C1 | 39.2 |
| COc1cc(-c2cnnc(NCCSC)n2)cc(OC)c1OC | 52.2 |
| Cc1nnsc1CN1C[C@@H]2CC[C@H]1CN(Cc1ccc(F)cc1)C2 | 29.1 |
| CC(=O)N1CCN(Cc2coc(-c3cccc(F)c3)n2)CC1 | -14.7 |
| Cc1ccc(OCc2occc2C(=O)N2CCOC(C(=O)O)C2)cc1 (configuration not stated) | -0.71 |
| CCN1CCC2(C=C(C(=O)N(C)C)c3ccccc32)CC1 | 41.2 |
| CCCc1nnc(N(C)CC2CCN(CC(C)C)C2)o1 (configuration not stated) | -62.4 |
| CCc1cnc(CN(C)C(=O)NC2CCN(c3ccccc3)C2)s1 (configuration not stated) | -53.7 |
| O=C(NCc1ccco1)[C@H]1CC[C@@H]2[C@@H](CCN2Cc2cccnc2)O1 | -66 |
| O=C(c1ncccn1)N1C[C@@H]2COC[C@]2(COc2cccnc2)C1 | 46.6 |
| CCNc1ncc(C(=O)N2CCc3c(nc(C)nc3N(C)C)C2)cn1 | 36.7 |
| Cc1cccc(CN2CCn3cc(Cn4cccn4)nc3C2)n1 | -46.9 |
| CCc1nc(C2CCCN2Cc2ccn(C)c(=O)c2)no1 (configuration not stated) | 21.255 |
| CCOc1ccc(CC(=O)N2CCN(c3nccn3CC)CC2)cc1 | 49.1 |
| Cc1c(C(=O)NC(C)CC(=O)c2cccs2)cnn1C (configuration not stated) | 40.6 |
| Cc1ccc(CC(=O)N2CCCC2Cn2nc(C)cc2C)cn1 (configuration not stated) | 33.7 |
| Cc1ccccc1C(C(=O)NCCS(C)(=O)=O)N(C)C (configuration not stated) | 22.6 |
| COCc1noc(CN2C[C@H](C3CC3)[C@@H](N(C)C)C2)n1 | 17.1 |
| Cc1nc(C)c(C)c(N2C[C@@H](CN3CCCN(C)CC3)[C@@H](CO)C2)n1 | 15.5 |
| O=C(Cc1ccsc1)N1CCCC(c2n[nH]c3nccnc23)C1 (configuration not stated) | 59.1 |
| O=C(NCCn1ccnc1)N1CCCN(Cc2cccs2)CC1 | -39.7 |
